{
  "source": "the supplement of paper PMC13392028",
  "system": "PvIESI-1 RRM domain (Plasmodium vivax PVP01_0939900 aa 896-1203, GST fusion)",
  "assay": "RBNS R-value (6-mer enrichment in protein-bound RNA vs input library) (ratio); higher = stronger binding preference; the methods of the paper give 50 / 100 / 500 nM protein instead",
  "protocol": "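RNA Bind-n-Seq: recombinant GST-tagged IESI-1 RRM domain was incubated at room temperature with a random 40-nt in vitro transcribed RNA library at 250, 500 or 1000 nM protein. Bound RNA was pulled down on glutathione beads and sequenced. R-value is the enrichment of each 6-mer in the bound RNA relative to the input library. Each 6-mer sits inside the random 40-mer context, not as an isolated oligo. Values are replicate 1 only.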",
  "data": [
    {"sequence": "UAUGAU", "values": [
      {"measurement": "RBNS R-value", "setting": "protein concentration: 250 nM", "value": 3.09},
      {"measurement": "RBNS R-value", "setting": "protein concentration: 500 nM", "value": 3.27},
      {"measurement": "RBNS R-value", "setting": "protein concentration: 1000 nM", "value": 3.27}
    ]},
    {"sequence": "CAUGAU", "values": [
      {"measurement": "RBNS R-value", "setting": "protein concentration: 250 nM", "value": 3.57},
      {"measurement": "RBNS R-value", "setting": "protein concentration: 500 nM", "value": 3.87},
      {"measurement": "RBNS R-value", "setting": "protein concentration: 1000 nM", "value": 3.8}
    ]},
    {"sequence": "AGUGAU", "values": [
      {"measurement": "RBNS R-value", "setting": "protein concentration: 250 nM", "value": 2.41},
      {"measurement": "RBNS R-value", "setting": "protein concentration: 500 nM", "value": 2.69},
      {"measurement": "RBNS R-value", "setting": "protein concentration: 1000 nM", "value": 2.63}
    ]},
    {"sequence": "GUGAUG", "values": [
      {"measurement": "RBNS R-value", "setting": "protein concentration: 250 nM", "value": 3.26},
      {"measurement": "RBNS R-value", "setting": "protein concentration: 500 nM", "value": 3.57},
      {"measurement": "RBNS R-value", "setting": "protein concentration: 1000 nM", "value": 3.34}
    ]},
    {"sequence": "GAUGAC", "values": [
      {"measurement": "RBNS R-value", "setting": "protein concentration: 250 nM", "value": 2.47},
      {"measurement": "RBNS R-value", "setting": "protein concentration: 500 nM", "value": 2.67},
      {"measurement": "RBNS R-value", "setting": "protein concentration: 1000 nM", "value": 2.51}
    ]},
    {"sequence": "CUGAUU", "values": [
      {"measurement": "RBNS R-value", "setting": "protein concentration: 250 nM", "value": 3.89},
      {"measurement": "RBNS R-value", "setting": "protein concentration: 500 nM", "value": 4.11},
      {"measurement": "RBNS R-value", "setting": "protein concentration: 1000 nM", "value": 3.75}
    ]},
    {"sequence": "CGUGAU", "values": [
      {"measurement": "RBNS R-value", "setting": "protein concentration: 250 nM", "value": 2.33},
      {"measurement": "RBNS R-value", "setting": "protein concentration: 500 nM", "value": 2.54},
      {"measurement": "RBNS R-value", "setting": "protein concentration: 1000 nM", "value": 2.51}
    ]},
    {"sequence": "GCUGAU", "values": [
      {"measurement": "RBNS R-value", "setting": "protein concentration: 250 nM", "value": 2.62},
      {"measurement": "RBNS R-value", "setting": "protein concentration: 500 nM", "value": 2.82},
      {"measurement": "RBNS R-value", "setting": "protein concentration: 1000 nM", "value": 2.68}
    ]},
    {"sequence": "GAUGAU", "values": [
      {"measurement": "RBNS R-value", "setting": "protein concentration: 250 nM", "value": 3.86},
      {"measurement": "RBNS R-value", "setting": "protein concentration: 500 nM", "value": 4.13},
      {"measurement": "RBNS R-value", "setting": "protein concentration: 1000 nM", "value": 3.88}
    ]},
    {"sequence": "CACCCG", "values": [
      {"measurement": "RBNS R-value", "setting": "protein concentration: 250 nM", "value": 1.41},
      {"measurement": "RBNS R-value", "setting": "protein concentration: 500 nM", "value": 1.76},
      {"measurement": "RBNS R-value", "setting": "protein concentration: 1000 nM", "value": 1.77}
    ]},
    {"sequence": "CCCGAG", "values": [
      {"measurement": "RBNS R-value", "setting": "protein concentration: 250 nM", "value": 1.41},
      {"measurement": "RBNS R-value", "setting": "protein concentration: 500 nM", "value": 1.72},
      {"measurement": "RBNS R-value", "setting": "protein concentration: 1000 nM", "value": 1.72}
    ]},
    {"sequence": "UUGAUU", "values": [
      {"measurement": "RBNS R-value", "setting": "protein concentration: 250 nM", "value": 4.5},
      {"measurement": "RBNS R-value", "setting": "protein concentration: 500 nM", "value": 4.73},
      {"measurement": "RBNS R-value", "setting": "protein concentration: 1000 nM", "value": 4.43}
    ]},
    {"sequence": "UGAUGU", "values": [
      {"measurement": "RBNS R-value", "setting": "protein concentration: 250 nM", "value": 4.24},
      {"measurement": "RBNS R-value", "setting": "protein concentration: 500 nM", "value": 4.51},
      {"measurement": "RBNS R-value", "setting": "protein concentration: 1000 nM", "value": 4.13}
    ]}
  ]
}
